Laboratory results reported in PubChem BioAssay.

What follows are compounds tested against NADPH oxidase 4 (Homo sapiens) (UniProt Q9NPH5) (assay: compounds shifting NOX4 Amplex Red fluorescence – cell-based, HEK293-NOX4, tetracycline-induced, NOX inhibitor project, primary screen (AID 1160)). Conditions: HEK293-NOX4, Amplex Red H2O2 fluorescence, 45 min; higher = more signal, called active from +8 up or from −8 down.
NADPH oxidase 4 (Homo sapiens), sequence (Q9NPH5 whole entry, looked up): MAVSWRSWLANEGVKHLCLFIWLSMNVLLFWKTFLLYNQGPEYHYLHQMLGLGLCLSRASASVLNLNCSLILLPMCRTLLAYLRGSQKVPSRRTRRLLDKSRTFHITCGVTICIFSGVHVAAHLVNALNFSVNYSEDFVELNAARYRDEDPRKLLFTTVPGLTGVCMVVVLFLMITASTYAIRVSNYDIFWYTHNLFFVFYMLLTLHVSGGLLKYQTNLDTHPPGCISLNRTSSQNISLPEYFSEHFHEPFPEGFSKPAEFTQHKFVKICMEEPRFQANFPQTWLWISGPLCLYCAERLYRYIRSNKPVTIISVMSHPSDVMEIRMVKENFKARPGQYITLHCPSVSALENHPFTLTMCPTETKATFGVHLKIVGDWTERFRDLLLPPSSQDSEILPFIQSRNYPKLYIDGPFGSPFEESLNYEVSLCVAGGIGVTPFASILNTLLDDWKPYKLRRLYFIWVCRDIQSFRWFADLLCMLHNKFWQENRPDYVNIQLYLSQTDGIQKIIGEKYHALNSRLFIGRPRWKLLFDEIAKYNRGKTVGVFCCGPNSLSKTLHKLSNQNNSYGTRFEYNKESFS

z-score, inactive:
CO[C@H]1COC(=O)[C@H](CCSC)NC(=O)CC=C[C@@H](C)[C@H](OC)COC(=O)[C@@H](OCc2ccccc2)C=C[C@@H]1C 0.25
COC(=O)[C@H](C)NC(=O)CCC1CC(OC(=O)NCCc2ccc(F)cc2)CC2(CCCC(COC(=O)NCCc3ccccc3OC)O2)O1 (stereo partly specified) 0.369
CC(C)CN1CCc2nc(-c3ccccc3)c3c(c2C1)CO[C@@H](C)C3 -2.08
CC(C)[C@@H](OCc1ccccc1)[C@H](C)CON=C1[C@H]2CCn3c(=O)n(-c4ccccc4)c(=O)n3[C@H]2[C@H](O)[C@@H]2O[C@H]12 0.202
CON=C(C)CCN1CCc2nc(-c3ccccc3)c(-c3ccccc3)cc2C1 -2.6
COc1ccc(OC[C@H]2CN3[C@@H](CC[C@@H](C)[C@@H]3c3ccc(Br)cc3)C(=O)O2)cc1 -1.61
O=C(NN=C1C[C@@H](O)[C@@H](O)[C@@H]2[C@@H]3C(=O)N(c4ccc(F)cc4F)C(=O)[C@@H]3CC[C@H]12)OCc1ccccc1 1.33
COC(=O)[C@H](C)NC(=O)CCC1CC(OC(=O)NCc2cccc3ccccc23)CC2(CCCC(COC(=O)NCc3ccccc3)O2)O1 (stereo partly specified) 0.73
O=C1C2=CC[C@H]3C(=O)N(C4CCCCC4)C(=O)[C@H]3[C@H]2[C@H](O)[C@@H]2O[C@H]12 0.3
C#CCCCON=C1C[C@@H](O)[C@@H](O)[C@@H]2[C@@H]3C(=O)N(C[C@@H]4CCCO4)C(=O)[C@@H]3CC[C@H]12 -1.68
O=C1[C@H]2CCn3c(=O)n(-c4ccccc4)c(=O)n3[C@H]2[C@H](O)[C@@H]2O[C@H]12 -0.584
CC(=O)OC[C@H]1O[C@H](CC=NOCC[C@@H]2C=C[C@H](OC(C)=O)[C@@H](COC(C)=O)O2)C=C[C@@H]1OC(C)=O 0.484
CCCNC(=O)OC[C@H]1O[C@H](CCON=C[C@@H](C)[C@H](OCc2ccccc2)C(C)C)C=C[C@@H]1Oc1ccc(OC)cc1 0.368
CC(CCC(=O)OC[C@H]1O[C@H](C#Cc2ccccc2)C=C[C@@H]1Oc1ccc(C)cc1)=NOC(C)CN1CCCCc2nc(C)c(C)cc21 (stereo partly specified) -0.341
CCN1C(=O)[C@H]2[C@H]3[C@H](O)[C@H](O)CC(=NNC(=O)OCc4ccccc4)[C@H]3CC[C@H]2C1=O 0.424
CO[C@@H](C(C)C)[C@@H](C)C1OC(=O)CC1O (stereo partly specified) 0.129
CC(C)=NOC(C)CN1CCCc2nc(C)c(C)cc21 (stereo unspecified) -0.141
CO[C@@H]1[C@H](O)CO[C@H]1C=Cc1ccccc1 -0.898
COc1ccc(O[C@H]2C=C[C@@H](C#Cc3ccccc3)O[C@@H]2CO)cc1 -0.196
CC(CCC(=O)OC[C@H]1O[C@H](C#Cc2ccccc2)C=C[C@@H]1Oc1ccc(C)cc1)=NOC[C@@H](C)[C@H](OCc1ccccc1)C(C)C 1.16
CC(CCN1CCc2nc(-c3ccccc3)c(-c3ccccc3)cc2C1)=NOC(C)CN1CCCc2nc(C)c(C)cc21 (stereo unspecified) -0.946
CCOC(=O)[C@H](CC(C)C)NC(=O)CCC1CC(OC(=O)NCc2ccc3c(c2)OCO3)CC2(CCCC(COC(=O)NCCc3ccc(Cl)cc3)O2)O1 (stereo partly specified) 0.575
CC(=O)OC[C@H]1O[C@@H](ON=C(C)CCC(=O)OC[C@H]2O[C@H](C#Cc3ccccc3)C=C[C@@H]2Oc2ccc(C)cc2)[C@H](OC(C)=O)[C@@H](OC(C)=O)[C@@H]1OC(C)=O 1.2
CC(C)CON=C1C[C@@H](O)[C@@H](O)[C@@H]2[C@@H]3C(=O)N(c4ccc(F)cc4F)C(=O)[C@@H]3CC[C@@H]12 -1.87
CCOC(=O)CCN1C(=O)[C@H]2[C@H]3[C@H](O)[C@H](O)CC(=NO[C@@H]4O[C@H](CO)[C@@H](O)[C@H](O)[C@H]4O)[C@H]3CC[C@H]2C1=O 0.451
CCOC(=O)[C@H](Cc1ccccc1)NC(=O)CCC1CC(OC(=O)NCc2cccc3ccccc23)CC2(CCCC(COC(=O)NCCc3ccc(Cl)cc3)O2)O1 (stereo partly specified) 0.92
CCN1C(=O)[C@H]2[C@H]3[C@H](O)[C@H](O)CC(=NOC[C@@H](O)COCc4ccco4)[C@H]3CC[C@H]2C1=O 0.0462
C#CCCCON=C1C[C@@H](O)[C@@H](O)[C@@H]2[C@@H]3C(=O)N(C4CCCCC4)C(=O)[C@@H]3CC[C@@H]12 0.699
COC(=O)[C@H](CCSC)NC(=O)CC=C[C@@H](C)CO -1.2
CCc1cc2c(nc1CC)CCN(CCC(C)=NO[C@@H]1O[C@H](COC(C)=O)[C@@H](OC(C)=O)[C@H](OC(C)=O)[C@H]1OC(C)=O)C2 0.47
CO[C@H]1COC(=O)[C@H](C)COC(=O)[C@H](C)NC(=O)CC=C[C@H]1C 0.299
COC(=O)[C@H](C)NC(=O)CCC1CC(OC(=O)NCc2ccc3c(c2)OCO3)CC2(CCCC(COC(=O)NCCCN3CCCC3=O)O2)O1 (stereo partly specified) -1.51
COc1ccc(COC(=O)NN=C2C[C@@H](O)[C@@H](O)[C@@H]3[C@@H]4C(=O)N(C[C@@H]5CCCO5)C(=O)[C@@H]4CC[C@@H]23)cc1 0.995
COc1ccc(COC(=O)NN=C2C[C@@H](O)[C@@H](O)[C@@H]3[C@@H]4C(=O)N(C(C)(C)C)C(=O)[C@@H]4CC[C@@H]23)cc1 0.808
CCOC(=O)[C@H](CC(C)C)NC(=O)CCC1CC(OC(=O)NCc2ccc3c(c2)OCO3)CC2(CCCC(COC(=O)NCc3ccccc3)O2)O1 (stereo partly specified) 0.47
CC(C)[C@H](NC(=O)OC(C)(C)C)[C@@H](O)CC(=O)C(C)(C)C 0.34
